# Measurements reported in ChEMBL document CHEMBL3988442, “University of Dundee, Small-Polar-MMV Screening Library” (2021).
# For some assays here: Measured potencies and affinities stand elsewhere.
# Key:
# Set-up in all cases: scale not given: direction of the effect not stated beside the values
# [1] = biological target: Protein translocase subunit SecA (Escherichia coli (strain K12)) (UniProt P10408); experiment: Assay to Identify E. coli SecA ATPase Inhibitors; type: functional; conditions: 30 µM
# Protein translocase subunit SecA (Escherichia coli (strain K12)), sequence (P10408 whole entry): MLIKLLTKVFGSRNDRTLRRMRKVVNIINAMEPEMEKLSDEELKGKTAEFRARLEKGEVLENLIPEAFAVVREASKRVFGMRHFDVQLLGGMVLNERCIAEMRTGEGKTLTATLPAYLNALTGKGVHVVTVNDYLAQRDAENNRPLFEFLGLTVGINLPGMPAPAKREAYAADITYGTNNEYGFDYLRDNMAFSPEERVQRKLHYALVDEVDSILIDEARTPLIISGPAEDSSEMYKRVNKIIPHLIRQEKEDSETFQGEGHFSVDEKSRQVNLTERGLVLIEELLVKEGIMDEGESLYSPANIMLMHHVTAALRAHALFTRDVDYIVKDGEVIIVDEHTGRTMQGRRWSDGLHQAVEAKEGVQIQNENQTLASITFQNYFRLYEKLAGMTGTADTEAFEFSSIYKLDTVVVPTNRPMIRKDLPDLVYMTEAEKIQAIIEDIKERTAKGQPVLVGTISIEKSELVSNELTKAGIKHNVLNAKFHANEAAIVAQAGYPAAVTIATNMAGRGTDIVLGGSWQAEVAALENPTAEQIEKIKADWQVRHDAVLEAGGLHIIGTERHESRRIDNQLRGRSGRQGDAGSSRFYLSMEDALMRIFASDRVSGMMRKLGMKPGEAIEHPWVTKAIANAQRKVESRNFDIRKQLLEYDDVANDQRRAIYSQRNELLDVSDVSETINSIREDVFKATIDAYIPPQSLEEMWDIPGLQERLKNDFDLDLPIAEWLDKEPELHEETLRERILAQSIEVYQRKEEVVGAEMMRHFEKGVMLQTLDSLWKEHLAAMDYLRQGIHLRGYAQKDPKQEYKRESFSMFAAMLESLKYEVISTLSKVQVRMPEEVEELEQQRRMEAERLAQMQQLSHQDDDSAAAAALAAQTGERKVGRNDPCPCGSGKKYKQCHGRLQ
# [2] = biological target: T1, Ubiquitin-activating enzyme e1, putative (Leishmania donovani (strain BPK282A1)) (UniProt E9BSI1); experiment: Leishmania donovani Ubiquitin Activating Enzyme (LdE1); type: functional; conditions: 30 µM
# T1 sequence (whole entry): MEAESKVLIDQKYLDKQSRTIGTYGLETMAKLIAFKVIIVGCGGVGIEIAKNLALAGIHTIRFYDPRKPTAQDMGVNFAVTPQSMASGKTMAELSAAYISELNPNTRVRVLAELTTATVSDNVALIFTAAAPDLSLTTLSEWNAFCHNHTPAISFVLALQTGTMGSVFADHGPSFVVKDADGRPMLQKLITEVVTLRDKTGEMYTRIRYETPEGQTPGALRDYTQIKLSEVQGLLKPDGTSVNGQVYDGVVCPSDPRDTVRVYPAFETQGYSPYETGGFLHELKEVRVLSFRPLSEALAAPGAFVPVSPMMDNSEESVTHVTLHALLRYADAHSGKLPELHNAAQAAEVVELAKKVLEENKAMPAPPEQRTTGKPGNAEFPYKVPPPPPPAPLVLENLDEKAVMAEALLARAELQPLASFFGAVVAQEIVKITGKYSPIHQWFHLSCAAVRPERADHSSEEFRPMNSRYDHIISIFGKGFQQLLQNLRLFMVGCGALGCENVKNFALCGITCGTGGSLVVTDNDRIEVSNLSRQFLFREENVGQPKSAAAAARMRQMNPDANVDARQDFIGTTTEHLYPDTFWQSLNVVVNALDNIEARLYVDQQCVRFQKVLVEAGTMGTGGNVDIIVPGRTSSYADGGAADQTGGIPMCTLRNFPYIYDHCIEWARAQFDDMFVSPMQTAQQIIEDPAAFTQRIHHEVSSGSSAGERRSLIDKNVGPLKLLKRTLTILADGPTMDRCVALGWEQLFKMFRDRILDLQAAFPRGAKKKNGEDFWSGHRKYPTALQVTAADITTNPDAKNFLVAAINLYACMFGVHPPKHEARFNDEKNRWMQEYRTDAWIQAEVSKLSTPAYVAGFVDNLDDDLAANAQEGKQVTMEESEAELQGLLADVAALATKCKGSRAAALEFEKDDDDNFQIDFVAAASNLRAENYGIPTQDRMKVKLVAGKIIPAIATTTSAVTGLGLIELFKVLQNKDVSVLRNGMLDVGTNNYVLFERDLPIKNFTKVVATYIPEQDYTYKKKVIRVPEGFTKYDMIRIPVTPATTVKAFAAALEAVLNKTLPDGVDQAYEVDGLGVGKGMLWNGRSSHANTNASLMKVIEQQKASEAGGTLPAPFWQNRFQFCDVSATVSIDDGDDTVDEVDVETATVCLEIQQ
# [3] = biological target: AMP-activated protein kinase, AMPK (Homo sapiens) (UniProt P54646+O43741+P54619+Q9UGJ0+Q9Y478+Q13131+Q9UGI9); experiment: AMP-dependent Kinase enzyme assay. An in vitro enzyme assay that detects ADP turnover that is directly proportional to AMPK activity. This uses naive AMPK that is activated during the assay with MK-8722; type: functional; conditions: 30 µM
# [4] = biological target: Sialic acid-binding Ig-like lectin 9 (Homo sapiens) (UniProt Q9Y336); experiment: Hs-Siglec9 ALPHAscreen SOP 20170721; conditions: 10 µM
# Sialic acid-binding Ig-like lectin 9 (Homo sapiens), sequence (Q9Y336 whole entry): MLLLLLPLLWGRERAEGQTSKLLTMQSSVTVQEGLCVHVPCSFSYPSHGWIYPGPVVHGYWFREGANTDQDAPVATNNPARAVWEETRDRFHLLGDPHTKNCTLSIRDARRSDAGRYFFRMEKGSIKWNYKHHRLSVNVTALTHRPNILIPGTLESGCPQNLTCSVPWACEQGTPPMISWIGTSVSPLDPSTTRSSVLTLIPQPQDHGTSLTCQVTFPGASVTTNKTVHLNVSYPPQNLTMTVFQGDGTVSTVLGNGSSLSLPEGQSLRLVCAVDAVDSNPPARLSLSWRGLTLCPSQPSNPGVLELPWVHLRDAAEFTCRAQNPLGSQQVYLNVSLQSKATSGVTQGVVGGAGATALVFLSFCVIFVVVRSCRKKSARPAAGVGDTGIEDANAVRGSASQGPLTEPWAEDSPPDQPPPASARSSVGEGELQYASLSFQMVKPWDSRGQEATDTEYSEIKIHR
# [5] = system: Trypanosoma cruzi; experiment: Trypanosoma cruzi phosphomannomutase and mannose-1-phosphate guanylyltransferase assay; type: functional; conditions: 10 µM
# [6] = biological target: T2, Arginase-2, mitochondrial (Homo sapiens) (UniProt P78540); experiment: in vitro enzyme assay to detect the production of urea directly proportional to the activity of Arginase II; type: functional; conditions: 33.3 µM; further: in the data most compounds retested in dose-response had high values
# T2 sequence (whole entry): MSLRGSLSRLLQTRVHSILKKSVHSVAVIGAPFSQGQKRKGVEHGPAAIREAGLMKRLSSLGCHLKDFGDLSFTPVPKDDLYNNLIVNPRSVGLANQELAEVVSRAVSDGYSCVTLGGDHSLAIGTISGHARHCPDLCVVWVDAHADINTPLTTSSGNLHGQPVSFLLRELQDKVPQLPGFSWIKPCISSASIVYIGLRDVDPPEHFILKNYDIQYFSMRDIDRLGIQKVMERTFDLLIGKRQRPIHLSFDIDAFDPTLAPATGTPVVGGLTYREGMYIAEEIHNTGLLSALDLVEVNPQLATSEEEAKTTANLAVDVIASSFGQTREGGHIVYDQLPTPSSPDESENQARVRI
# [7] = biological target: T3, Proteasome subunit beta (Trypanosoma cruzi) (UniProt O96673); experiment: Trypanosoma cruzi proteasome chymotrypsin-like activity (TcProtChymo) assay.; further: in the data most compounds retested in dose-response had high values; type: functional; conditions: 9.37 µM
# T3 sequence (whole entry): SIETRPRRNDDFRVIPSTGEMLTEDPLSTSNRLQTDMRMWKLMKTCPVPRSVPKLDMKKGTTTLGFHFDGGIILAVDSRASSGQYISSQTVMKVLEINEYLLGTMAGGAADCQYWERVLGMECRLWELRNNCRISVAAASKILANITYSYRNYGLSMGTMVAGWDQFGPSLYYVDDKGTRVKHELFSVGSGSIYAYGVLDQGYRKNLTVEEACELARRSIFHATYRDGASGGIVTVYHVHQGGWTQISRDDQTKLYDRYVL
# [8] = organism: Homo sapiens; experiment: To identify inhibition of the IFN signalling (Jak-Stat) pathway via expression of an eGFP reporter gene under the control of an IFN-stimulated response element (ISRE) containing MxA promoter.; type: functional; conditions: 30 µM
# [9] = biological target: T4, Tyrosyl-tRNA synthetase, putative (Trypanosoma cruzi (strain CL Brener)) (UniProt Q4DSP6); experiment: Trypanosoma cruzi tyrosyl tRNA synthetase (TcYRS) _High Tyrosine SOP; type: functional; conditions: 30 µM; further: in the data most compounds retested in dose-response had high values
# T4 sequence (whole entry): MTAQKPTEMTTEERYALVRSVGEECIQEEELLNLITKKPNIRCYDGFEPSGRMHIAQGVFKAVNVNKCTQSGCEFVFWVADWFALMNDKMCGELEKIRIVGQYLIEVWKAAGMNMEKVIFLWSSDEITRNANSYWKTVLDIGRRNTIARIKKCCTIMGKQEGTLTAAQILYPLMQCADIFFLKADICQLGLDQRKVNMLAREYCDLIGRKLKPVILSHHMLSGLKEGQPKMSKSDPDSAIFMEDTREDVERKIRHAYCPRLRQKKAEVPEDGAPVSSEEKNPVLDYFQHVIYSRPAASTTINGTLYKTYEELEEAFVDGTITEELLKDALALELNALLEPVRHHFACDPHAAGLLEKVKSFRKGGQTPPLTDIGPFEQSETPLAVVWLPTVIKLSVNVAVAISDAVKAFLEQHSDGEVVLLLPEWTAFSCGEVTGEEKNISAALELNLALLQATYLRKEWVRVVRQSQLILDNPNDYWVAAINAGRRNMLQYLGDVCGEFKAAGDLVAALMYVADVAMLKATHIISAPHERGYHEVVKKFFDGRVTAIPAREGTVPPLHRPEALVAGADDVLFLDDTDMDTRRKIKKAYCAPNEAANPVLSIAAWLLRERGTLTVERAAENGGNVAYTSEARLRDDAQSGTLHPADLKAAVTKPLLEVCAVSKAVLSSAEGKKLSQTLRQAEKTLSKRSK
# [10] = biological target: T4, Tyrosyl-tRNA synthetase, putative (Trypanosoma cruzi (strain CL Brener)); experiment: Trypanosoma cruzi tyrosyl tRNA synthetase (TcYRS) SOP; type: functional; conditions: 30 µM
# [11] = biological target: Chromo domain-containing protein 1 (Saccharomyces cerevisiae (strain ATCC 204508 / S288c) (Baker's yeast)) (UniProt P32657); experiment: ScCHD-1 Enzyme Inhibition Assay; type: functional; conditions: 30 µM; further: in the data most compounds retested in dose-response had high values
# Chromo domain-containing protein 1 (Saccharomyces cerevisiae (strain ATCC 204508 / S288c) (Baker's yeast)), sequence (P32657 whole entry, the tested form may be a part): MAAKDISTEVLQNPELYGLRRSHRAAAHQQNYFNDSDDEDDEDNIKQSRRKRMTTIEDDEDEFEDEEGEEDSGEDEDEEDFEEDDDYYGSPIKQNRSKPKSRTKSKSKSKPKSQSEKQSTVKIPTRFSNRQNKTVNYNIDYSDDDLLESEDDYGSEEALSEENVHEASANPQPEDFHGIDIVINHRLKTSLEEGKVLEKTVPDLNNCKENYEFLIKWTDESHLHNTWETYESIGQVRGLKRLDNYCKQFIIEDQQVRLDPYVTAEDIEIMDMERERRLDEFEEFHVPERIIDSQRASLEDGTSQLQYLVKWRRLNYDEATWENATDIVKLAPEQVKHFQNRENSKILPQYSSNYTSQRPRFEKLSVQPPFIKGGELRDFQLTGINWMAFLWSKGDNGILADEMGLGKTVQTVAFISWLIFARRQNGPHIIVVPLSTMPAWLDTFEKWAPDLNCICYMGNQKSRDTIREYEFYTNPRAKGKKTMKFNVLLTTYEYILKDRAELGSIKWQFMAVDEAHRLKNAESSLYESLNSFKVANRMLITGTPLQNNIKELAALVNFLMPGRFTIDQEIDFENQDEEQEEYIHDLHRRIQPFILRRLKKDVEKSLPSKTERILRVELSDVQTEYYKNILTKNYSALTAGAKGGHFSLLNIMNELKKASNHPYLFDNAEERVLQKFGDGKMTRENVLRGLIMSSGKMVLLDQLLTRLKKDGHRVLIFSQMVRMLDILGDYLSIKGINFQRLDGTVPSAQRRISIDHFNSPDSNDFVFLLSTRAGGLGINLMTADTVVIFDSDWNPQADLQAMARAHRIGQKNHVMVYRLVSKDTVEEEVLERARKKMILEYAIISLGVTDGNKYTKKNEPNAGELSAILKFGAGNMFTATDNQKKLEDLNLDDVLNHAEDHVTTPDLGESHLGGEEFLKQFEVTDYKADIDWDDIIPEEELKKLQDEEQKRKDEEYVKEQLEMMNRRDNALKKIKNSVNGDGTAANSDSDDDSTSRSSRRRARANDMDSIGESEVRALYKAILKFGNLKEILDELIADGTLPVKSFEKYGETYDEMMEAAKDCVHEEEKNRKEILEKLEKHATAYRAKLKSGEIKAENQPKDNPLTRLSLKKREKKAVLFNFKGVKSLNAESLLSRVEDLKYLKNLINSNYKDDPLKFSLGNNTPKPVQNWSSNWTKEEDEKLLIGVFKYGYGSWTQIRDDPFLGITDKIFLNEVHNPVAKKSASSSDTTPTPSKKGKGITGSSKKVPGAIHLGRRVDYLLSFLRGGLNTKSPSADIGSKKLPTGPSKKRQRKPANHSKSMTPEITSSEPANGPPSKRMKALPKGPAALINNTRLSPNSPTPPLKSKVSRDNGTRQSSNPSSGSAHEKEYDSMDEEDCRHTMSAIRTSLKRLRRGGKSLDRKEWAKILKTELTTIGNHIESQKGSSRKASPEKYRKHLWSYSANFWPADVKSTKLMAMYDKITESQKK
SMILES,Percent Effect [1] [%],Percent Effect [2] [%],Percent Effect [3] [%],Percent Effect [4] [%],Percent Effect [5] [%],Percent Effect [6] [%],Percent Effect [7] [%],Percent Effect [8] [%],Percent Effect [9] [%],Percent Effect [10] [%],Percent Effect [11] [%]
O=C(CCc1cccnc1)N1CCCC(n2cncn2)C1 (stereo not given),-2.09,0,4.67,4.06,2.74,0.76,-1.23,-1.71,2.46,-1.27,-1.28
Cc1cccc(-n2c(C)cc(C(=O)N3CCn4c(C)nnc4C3)c2C)c1,-3.26,10.5,-12.3,9.36,2.15,-3.6,7.19,3.33,11.3,16.1,-0.518
CCn1nc(C)c2ncnc(NCCCN3CCOCC3)c21,-5.99,9.33,-3.7,9.5,0.786,-2.64,12.2,-4.74,5.29,12.8,-10.7
Cc1c[nH]c(CN(C)C(=O)C2CC(=O)N(Cc3ccncc3)C2)n1 (stereo not given),-3.45,5.41,-2.63,-5.87,-5.77,-1.24,8.33,0.971,-1.07,1.24,-4.02
O=C(c1ccoc1)N1CCC2(CC1)C(=O)Nc1ccccc12,-2.34,16.2,-9.89,3.61,2.44,6.2,5.06,37.9,8.6,18.5,-8.75
CC(C)c1nn(C)c(N(C)C)c1CNCCC(=O)N(C)C,-2.63,0,-11.4,-2.27,2.15,0.719,5.16,-16.3,-0.493,3.7,0.33
Cc1cc2c(=O)n3c(nc2s1)CCN(C(=O)c1scnc1C)CC3,-1.99,9.46,9.3,2.42,-1.58,-5.34,7.49,-18,-1.07,11.7,-8.95
Cc1cc(C)n(Cc2ccc(C(=O)NCCN3CCOCC3)cc2)n1,-1.98,4.17,-0.277,-1.95,6.32,-0.442,19.6,5.69,7.37,7.69,-6.36
O=C1c2cnc(N3CCOCC3)nc2CN1c1ccc2c(c1)OCO2,-4.88,7.79,1.53,6.09,2.26,-5.52,14.5,-11.1,9.68,21,0.201
O=C(NCCNc1ncccn1)N(Cc1ccc(F)cc1F)C1CC1,-3.52,10.1,-4.4,16.9,-2.36,1.52,-3.03,8.99,2.46,8.86,-3.1
